POLH inh – qHTS for Inhibitors of Polymerase Eta | recombinant Pol eta, fluorescent DNA replication assay | Potency, µM (doses to about 114 µM), for inactives: at the highest dose activity change, negative = inhibition, usual class: inhibitors | hit rate 1.2% among 390,000; further: on the % scale 0 is the no-effect control and ±100 the full control effect
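Fluorescent replication assay: 50 nM final substrate added after a 15 min room-temperature compound preincubation with 10 nM enzyme. Signal taken at 0 min and again at 10 min.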
Pol beta inh – qHTS Assay for Inhibitors of DNA Polymerase Beta; P06746; Pol beta primer extension/strand displacement, fluorescence kinetic; Potency, µM (top dose mostly 114 µM), without a hit: top-dose activity change, negative = inhibition, most hits filed as inhibitors; hit rate 1.3% among 340,000; further: on the % scale 0 is the no-effect control and ±100 the full control effect
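Homogeneous kinetic assay of primer extension and strand displacement by 10 nM Pol beta, preincubated 15 min at room temperature with compound before 50 nM substrate (final) was added. Read at 0 and 10 min; four-parameter Hill fit.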
POLK inh – qHTS for Inhibitors of Polymerase Kappa | purified Pol kappa, fluorescent DNA synthesis assay, 10 min | DNA polymerase kappa (Homo sapiens), Q9UBT6 | hit rate 0.53% among 400,000 | Potency, µM (titrated, usually from 107 µM), for the others: at the top dose activity, negative = inhibition, hits mostly inhibitors; further: on the % scale 0 is the no-effect control and ±100 the full control effect
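Fluorescent qHTS in 1536-well format: enzyme (10 nM) and compound sat 15 min at room temperature before 50 nM substrate (final) was added. Signal taken at 0 and 10 min; no-enzyme buffer wells were negative controls.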
GLS inh – qHTS for Inhibitors of Glutaminase (GLS); GLS enzymatic activity, qHTS titration; Glutaminase kidney isoform, mitochondrial (Homo sapiens), O94925; Potency, µM (titrated, usually from 45.5 µM), for inactives: top-dose activity change, negative = inhibition, most hits filed as inhibitors; hit rate 0.21% among 410,000; AID 624170, 2012; further: on the % scale 0 is the no-effect control and ±100 the full control effect
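hKGA; 45 mM KH2PO4 pH 8.2 + 0.02% Tween-20; cpd via pin tool; 1 mM Gln soln; GluOx/HRP/Amplex Red; RT 30 min; fluor. t0 & final.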
KAT2A inh – qHTS Assay for Inhibitors of GCN5L2; hit rate 0.21% among 390,000; Histone acetyltransferase KAT2A (Homo sapiens), Q92830; GCN5L2 HAT assay, ThioGlo1 CoA-SH fluorescence; Potency, µM (doses to about 58.9 µM), for the others: at the highest dose activity change, negative = inhibition, most hits filed as inhibitors; further: on the % scale 0 is the no-effect control and ±100 the full control effect
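Preincubate 20nM GCN5L2 with compound 15 min, RT → add 50uM ThioGlo1 + 75uM H3(1-25) + 70uM acetyl-CoA → read fluorescence 0 and 20 min. Primary qHTS; fluorescent artifacts likely.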
POLI inh – qHTS for Inhibitors of Polymerase Iota; Pol iota fluorescent replication assay, 10 min; DNA polymerase iota (Homo sapiens), Q9UNA4; hit rate 1% among 390,000; Potency, µM (doses to about 115 µM), inactives show top-dose activity, negative = inhibition, actives largely listed as inhibitors
Target sequence (Q9UNA4 whole entry, looked up): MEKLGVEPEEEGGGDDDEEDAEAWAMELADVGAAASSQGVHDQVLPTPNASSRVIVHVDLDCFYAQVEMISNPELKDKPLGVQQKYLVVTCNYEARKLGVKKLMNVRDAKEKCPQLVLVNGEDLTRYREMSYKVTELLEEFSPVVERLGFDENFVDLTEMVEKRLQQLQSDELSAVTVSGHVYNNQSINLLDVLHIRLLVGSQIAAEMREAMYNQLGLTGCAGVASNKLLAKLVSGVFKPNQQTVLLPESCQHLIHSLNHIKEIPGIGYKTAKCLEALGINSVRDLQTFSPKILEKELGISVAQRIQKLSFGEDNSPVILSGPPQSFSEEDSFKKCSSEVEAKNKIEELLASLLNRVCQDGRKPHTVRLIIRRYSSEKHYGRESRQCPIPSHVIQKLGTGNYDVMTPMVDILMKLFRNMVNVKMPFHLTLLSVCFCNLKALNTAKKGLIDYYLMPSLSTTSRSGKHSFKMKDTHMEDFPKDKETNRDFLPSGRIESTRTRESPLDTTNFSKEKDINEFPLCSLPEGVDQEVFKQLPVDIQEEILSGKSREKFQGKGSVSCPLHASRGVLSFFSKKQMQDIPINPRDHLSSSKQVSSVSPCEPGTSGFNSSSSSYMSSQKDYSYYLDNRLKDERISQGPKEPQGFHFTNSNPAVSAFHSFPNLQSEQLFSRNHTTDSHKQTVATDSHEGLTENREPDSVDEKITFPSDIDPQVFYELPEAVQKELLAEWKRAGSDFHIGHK
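Pol iota at 10 nM preincubated 15 min with compounds at room temperature; reaction started with fluorescent substrate, 50 nM final. Fluorescence read kinetically at 0 and 10 min; buffer-only wells as negative control.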
Numbers without * were called inactive; ? = inconclusive; / = not tested or not shown; ! = not confirmed by another sample; [ ] = remark or other dose. Hits are enriched below; roughly 2.4% of the tested compounds scored in any of these assays. The call rests on the fitted dose curve; in most records, active means well fitted inhibition curve with a large enough effect; inconclusive means small, poorly fitted or top-dose-only effect, or another doubt; inactive means no such curve, though single readings can be large or run the other way. Potency means the concentration at half of the fitted maximal effect.

SMILES	POLH inh	Pol beta inh	POLK inh	GLS inh	KAT2A inh	POLI inh
Cc1c(CCC(=O)O)c(=O)oc2cc(O)ccc12	4%	4%	-4%	31%	28µM*	13%
O=C(NCc1ccco1)c1c(F)c(F)c(F)c(C(=O)NCc2ccco2)c1F	45µM*	?	?	13%	-46%	-17%
O=C(C[n+]1ccccc1Br)c1ccc(-c2ccccc2)cc1	/	/	-9%	/	/	?
CC(/C=N/NC(=O)c1nnn(-c2nonc2N)c1CN(C)C)=C\c1ccco1	-7%	0%	79µM*	8%	-7%	20µM*
CCOC(=O)c1c(N)sc(N)c1C(=O)OCC	-20%	0%	-14%	30%	-17%	9%
COc1cc(OC)c(NC(=O)N2CCc3c([nH]c4ccccc34)C2c2ccccc2F)cc1Cl (stereo unspecified)	3%	1%	0%	14%	-14%	-13%
COC(=O)c1ccccc1NC(=O)c1ccc2c(c1)CCN2S(C)(=O)=O	-1%	3%	-17%	-12%	-5%	12%
CCOc1ccccc1NC(=O)CSc1ccc(-c2ccco2)nn1	?	?	-23%	8%	-22%	56µM*
Cc1ccc(S(=O)(=O)N2CCCCC2)cc1NC(=O)CCc1nc2ccccc2c(=O)[nH]1	28µM*	/	-8%	-24%	-15%	?
C=CCN=c1scc(-c2ccco2)n1/N=C/c1ccc(O)c(O)c1O	?	-96%	22µM*	10µM*	-25%	1.8µM*
O=C(CCN1C(=O)C2CC=C(Cl)CC2C1=O)NCc1ccco1 (stereo unspecified)	?	10%	-3%	1%	4%	-9%
COc1ccc(NC(=O)Cc2csc(COc3cccc(C)c3)n2)c(OC)c1	-18%	-4%	-10%	1%	-13%	23%
COc1cc2c(cc1OC)C1O[C@](c3ccsc3)(C2)OC2=C1C(=O)OC1(CCCCC1)C2	/	-25%[22.9 µM]	/	/	-3%[12.7 µM]	/
O=C(N/N=C/C(Br)=C\c1ccccc1)c1ccc2nc[nH]c2c1	?	13µM*	-16%	-1%	-3%	?
CCOC(=O)N1CCN(c2c(F)cc3[nH]c(=S)[nH]c3c2Br)CC1	-7%	6%	-12%	7.1µM*	-7%	4%
O=C1CCCC2=C1C1O[C@](c3ccsc3)(Cc3c1ccc1ccccc31)O2	/	4µM*	/	/	-15%[12.7 µM]	/
N[C@@H](C(=O)N[C@H]1C(=O)N2C(C(=O)O)=C(Cl)CC[C@H]12)c1ccccc1	/	/	/	1%	/	/
Nc1cc(=O)[nH]c(SCC(=O)N2N=C(c3ccc4ccccc4c3)CC2c2ccccc2)n1 (stereo unspecified)	?	5%	-8%	13%	20%	45µM*
CC(C)N=c1scc(-c2ccco2)n1/N=C/c1ccc(O)c(O)c1	-12%	?	-15%	?	?	-17%
C[C@@H]1NC(=O)[C@H](CC(N)=O)NC(=O)c2cc([N+](=O)[O-])cc(I)c2OCC[C@@H](C(=O)NC(CC(=O)O)C(N)=O)NC1=O (stereo partly specified)	20µM*	-21%	79µM*	?	-8%	?
O=C1/C(=C\c2ccco2)SC(=S)N1c1ccc(O)cc1	-12%	20µM*	-24%	-1%	-6%	?
NC(=S)N=Nc1c(O)n(Cc2ccccc2)c2ccccc12	1%	1%	-3%	6%	-1%	10%
CCOC(=O)c1cnc2ccc(C)cc2c1Nc1ccc(N(CC)CC)cc1	-27%	0%	-5%	27%	-9%	18%
Cc1ccc(-c2ccc(CCC(=O)O)n2-c2cccc(C)c2C)cc1	-8%	?	-7%	34%	-8%	0%
Cc1cc(C)cc(OCc2ccc(C(=O)Nc3ccccc3F)o2)c1	-15%	18%	-14%	6%	1%	-13%
SMILES	POLH inh	Pol beta inh	POLK inh	GLS inh	KAT2A inh	POLI inh
Nc1ccc(/C=C/c2ccnc3ccccc23)cc1	/	/	3%	/	/	16%
COc1ccc(/C=N/N(Cc2ccccc2)c2ccccc2)cc1O	-23%	7%	-18%	16µM*	-5%	68%
Cn1cc(C(=O)NCCN2CCN(c3cccc(Cl)c3)CC2)c2c3ccccc3n(C)c2c1=O	?	19%	?	-4%	-10%	100µM*
O=C(N/N=C/c1cccc(Br)c1)c1ccc(Br)cc1	-5%	10µM*	-21%	0%	-17%	?
Cn1c(=O)c(=O)n(C)c2cc(S(=O)(=O)CCC(=O)Nc3ccc(F)cc3)ccc21	-7%	-8%	1%	-1%	1.3µM*!	-2%
CCOc1ccc(-n2c(SCC(=O)N3CCCc4ccccc43)nc3c([nH]c4ccccc43)c2=O)cc1	4%	2%	-5%[60.1 µM]	-14%	-2%	-16%
Cc1cc(Cl)ccc1NC(=O)CCCn1nc(C)c2c(C)n(-c3ccccc3)nc2c1=O	-4%	8%	4%	6%	-17%	-5%
COc1ccc(OC)c(CCNC(=O)CSc2ccsc2[N+](=O)[O-])c1	40µM*	-11%	?	-3%	-5%	45µM*
Cc1cccc(-n2ccnc2SCC(=O)Nc2nc3ccccc3s2)c1	-4%	?	-3%[60.1 µM]	-1%	-11%	?
Cc1ccc(NC(=O)Cn2c(O)c(N=NC(N)=O)c3ccccc32)cc1	-21%	-4%	4%	4%	-8%	47%
COc1cc(NS(=O)(=O)c2ccc(NC(=S)NC(=O)c3sc4ccccc4c3Cl)cc2)nc(OC)n1	-11%	29%	-5%	22%	0%	20%
CCc1ccc(/C=C2\C(=N)N3N=C(CC(=O)N4CCCCC4)SC3=NC2=O)cc1	-7%	-8%	?	-5%	-7%	?
N#C/C(=C/c1ccc(OCc2ccc(C(=O)O)cc2)cc1)C(=O)Nc1ccccc1	?	2%	4%	-2%	16%	10%
COc1ccc(C(=O)COC(=O)c2ccc(Cl)nc2)c(OC)c1	?	/	-26%	4%	-13%	40µM*
CCOC1=C2[C@H](c3ccccc3)N(S(=O)(=O)c3ccc(C)cc3)C(C(C)(C)C)[C@H]2C(C#N)(C#N)C(C#N)(C#N)C1 (stereo partly specified)	/	/	/	2.2µM*	/	/

High-throughput results deposited in PubChem BioAssay by National Center for Advancing Translational Sciences (NCATS).
